Source: PubChem
TGFb SMAD3 inh = inhibitors of TGF-b signaling | HepG2 CAGA-GFP TGF-b/SMAD3 reporter, GFP fluorescence, 18 h; TGF-beta stimulated, 500 pg/mL final | Potency, µM (doses to about 46.1 µM), inactives show top-dose activity, negative = inhibition, usual class: inhibitors | 410,000 compounds, 1.2% hits | AID 588855; further: on the % scale 0 is the no-effect control and ±100 the full control effect; nearly all actives have a fitted effect of over 65% in size
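Cell-based qHTS in HEPG2 carrying a CAGA-GFP Smad reporter; compounds added before 500 pg/mL final TGF-beta, 18 h incubation at 37 degrees C, GFP fluorescence quantified per cell by imaging cytometry.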
TDP1 cell CPT = growth inhibition of DT40 Tdp1-/-;hTDP1 cells with camptothecin (screen for TDP1 inhibitors). chicken DT40 Tdp1-/-;hTDP1 cells + 20 nM CPT, ATP luminescence, 48 h. Potency, µM (top dose mostly 46.2 µM), for inactives: top-dose activity change, negative = growth inhibition, most hits filed as inhibitors. 420,000 compounds, 12% hits; further: on the % scale 0 is the no-effect control and ±100 the full control effect; nearly all actives have a fitted effect of over 55% in size
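Chicken DT40 Tdp1-/- cells stably complemented with human TDP1 were seeded at 400 cells/well in medium containing 20 nM camptothecin, exposed to pin-transferred compounds, and grown at 37 °C for at least 48 hr. Viability was read as ATP luminescence.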
DT40 TDP1 no CPT = qHTS for Inhibitors of human tyrosyl-DNA phosphodiesterase 1 (TDP1): qHTS in cells in absence of CPT; AID 686978, 2013; 420,000 compounds, 15% hits; DT40 Tdp1-/- hTDP1 cells, no CPT, ATP luminescence, 48 h; Potency, µM (highest dose often 46.2 µM), without a hit: at the top dose activity change, negative = growth inhibition, actives largely listed as inhibitors; further: on the % scale 0 is the no-effect control and ±100 the full control effect; nearly all actives have a fitted effect of over 55% in size
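Growth kinetics read by CellTiter-Glo luminescence after ≥48 hr at 37 °C. Cells: DT40 Tdp1-/- stably carrying human TDP1, 400 per well, compound exposure in the absence of CPT (DMSO vehicle).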
ATXN2 expr inh = ATXN2 expression inhibition; HEK-293 ATXN2-luciferase reporter, luminescence, 24 h; Potency, µM (series often up to 57 µM), inactives show at the top dose activity change, negative = inhibition, actives largely listed as inhibitors; 360,000 compounds, 0.72% hits; AID 1745845; further: on the % scale 0 is the no-effect control and ±100 the full control effect; nearly all actives have a fitted effect of over 55% in size
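qHTS (up to 57 uM final) was run with 24 h compound exposure of reporter cells at 37 °C. Each well was multiplexed: SteadyGlo luminescence measured ATXN2-luciferase expression after a fluorogenic Gly-Phe-AFC viability readout (25 uM final).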
ATXN viability = viability counter-screen for ATXN expression inhibitors | S2 cells (HEK-293 line with an ATXN2-luciferase reporter) viability, CellTiter-Fluor protease fluorescence, 24 h | Potency, µM (top dose mostly 56.7 µM), usual class: cytotoxic | 400,000 compounds, 0.49% hits; further: nearly all actives have a fitted effect of over 40% in size
HepG2 viability = counter-screen for TGF-b inhibitors: cytotoxicity in HepG2 cells | HepG2 CAGA-GFP viability, ATP luminescence, 18 h | 410,000 compounds, 0.76% hits | Potency, µM (titrated, usually from 46.1 µM), inactives show top-dose activity change, negative = cytotoxicity, usual class: cytotoxic
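CellTiter-Glo luminescence gave cytotoxicity after 18 hours at 37 degrees C. The cells were HepG2 CAGA-GFP in 1% FBS DMEM, stimulated with 500 pg/mL TGF-beta after compound addition. %Activity was normalised to no-cell wells (complete cell-killing) and DMSO (no toxicity), and curves were fitted and classified.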
Active calls of the source: *; i = inactive; ? = inconclusive; . = no result shown; [ ] = remark or other dose. Only some compounds are listed: those with a hit (about 17% of all), similar ones and a draw of the others. The call rests on the fitted dose curve; in most records, active means well fitted curve in the direction sought with a large enough effect; inconclusive means small, poorly fitted or top-dose-only effect, or another doubt; inactive means no such curve, though single readings can be large; an effect the other way counts as inactive or inconclusive. Potency means the concentration at half of the fitted maximal effect.

SMILES | TGFb SMAD3 inh | TDP1 cell CPT | DT40 TDP1 no CPT | ATXN2 expr inh | ATXN viability | HepG2 viability
CCOc1ccc2nc(NC(=O)Cn3[nH]c(=O)c4ccccc4c3=O)sc2c1 | ? | 23.1µM* | 23.1µM* | . | i | -25.9%
CC(C)(C)CN1CCNC[C@H]1Cc1ccc(O)cc1 | 12.2% | ? | -27.6% | -13.4% | i | -2.0%
COc1cccc(Nc2nc(C(N)c3ccccc3)cs2)n1 (stereo unspecified) | ? | 9.2µM* | 11.6µM* | -26.7% | i | -55.3%
COc1ccccc1-c1csc(C(NC(C)=O)c2ccc(F)c(F)c2)n1 (stereo unspecified) | 10.7% | ? | ? | 1.1% | i | -1.3%
CCCCCCCCN1C(=O)[C@H](CC(=O)N2CCN(C(=O)C3CC3)CC2)C[C@@]2(C(=O)OC)CC(C)(C)CC=C12 | . | 14.6µM* | 14.6µM* | . | . | .
CN(C)c1ncc2nc(-c3cn(C)c4ccccc34)c(=O)n(C[C@H]3CCCO3)c2n1 | . | 4.3% | 16.9% | . | . | .
COCOCCn1cc(CN2CCS(=O)(=O)N(Cc3ccc(-c4ccncc4)cc3)C(CC(C)C)C2=O)nn1 (stereo unspecified) | 0.1% | 23.1µM* | ? | -8.8% | i | -19.0%
COc1ccc(CN(C)CC(O)COc2ccc(C(=O)c3ccccc3)cc2)c(OC)c1OC (stereo unspecified) | ? | ? | 16.4µM* | 0.0% | ? | -34.1%
CN(C)/C=C/C(=O)c1ccc(Br)cc1 | -6.0% | 43.1% | -7.2% | 5.8% | i | -21.0%
O=c1c(CN2CCN(c3ccccn3)CC2)coc2ccccc12 | 0.3% | 1.7% | 3.3% | -5.5% | i | -11.4%
Cc1c(/C=N\NC(=O)c2csc3ccccc23)cnn1C | -9.9% | ? | ? | 27.5% | i | -8.6%
CN(C)CC1CCC/C(=C\c2ccc(OC(=O)c3ccc(Cl)cc3)cc2)C1=O (stereo unspecified) | ? | 0.517µM* | 0.411µM* | -26.0% | 23.8µM* | 28.9%
O=C(Nc1ccc(Br)cn1)c1ccc(Cl)s1 | -21.5% | ? | 18.4µM* | 17.2% | i | -9.8%
O=C1NC[C@H](Cc2ccccc2)N(CC2CCCCC2)C1=O | 2.4% | -18.1% | -26.6% | 2.6% | i | 7.1%
CC(C)(C)NC(=O)/C(=C/c1ccco1)c1ccccc1 | 20.5% | -27.6% | -14.2% | 4.6% | i | -30.8%
CCn1c(=O)c(C(=O)NNS(=O)(=O)c2ccc(Cl)cc2)c(O)c2ccccc21 | -7.4% | ? | ? | 2.2% | i | -0.2%
CCOc1ccc(CCNC(=O)c2cnc3sc(N4CCCCCC4)nn3c2=O)cc1 | 0.0% | 18.4µM* | 18.4µM* | . | . | -38.5%
O=C1NC(CCO)C(=O)NC1CCO (stereo unspecified) | 9.1% | 22.3% | -4.4% | -3.4% | i | 4.2%
COc1ccccc1/C=C1\SC(=S)N(CCC(=O)Nc2cccc(O)c2)C1=O | ? | -20.4% | ? | ? | ? | -47.5%
COc1ccc(C(=O)NCc2ccc3c(c2)CCN3C(=O)c2ccc(C)cc2)cc1 | -19.2% | ? | ? | . | . | -14.3%
CC(C)(C)Nc1nc(SCC(=O)Nc2ccccc2)nc(N2CCOCC2)n1 | 2.0% | ? | 23.1µM* | -8.5% | i | -1.8%
COc1ccc(C(CC(=O)N2CCN(c3ccccc3)CC2)c2c(OC)cc(OC)c3ccc(=O)oc23)cc1 (stereo unspecified) | ? | 20.6µM* | ? | -11.6% | i | -19.6%
O=C(O)c1ccccc1OC(C(=O)Nc1cc(Cl)cc(Cl)c1)c1ccccc1 (stereo unspecified) | -1.2% | 29.1µM* | 25.9µM* | -11.3% | i | 0.7%
O=C(Nc1ccc2c(c1)OCCO2)c1[nH]c(C(F)(F)F)nc1-c1ccccc1 | -12.6% | ? | ? | -0.1% | i | -9.4%
O=C(CN1C(=O)NC(c2ccccc2)(c2ccccc2)C1=O)N1CCN(c2ccccc2F)CC1 | ? | ? | 4.11µM* | . | i | -14.3%
SMILES | TGFb SMAD3 inh | TDP1 cell CPT | DT40 TDP1 no CPT | ATXN2 expr inh | ATXN viability | HepG2 viability
Cc1ccc(NS(=O)(=O)c2cc3c4c(c2)CC(=O)N4CCC3)cc1C | 5.6% | 13µM* | -5.2% | -5.6% | i | 4.6%
CC(C)(C)C(=O)Nc1cc(S(=O)(=O)N2CCCCC2)ccc1N1CCCCC1 | ? | 16.4µM* | 23.1µM* | -35.0% | i | -11.7%
[O-]C1=N[N+](=C(c2ccccc2)c2ccccc2)C1 | -2.8% | -9.9% | -0.8% | -9.9% | i | -1.1%
COc1cc(NC(=O)c2cc3ccccc3o2)ccc1NC(=O)c1ccco1 | 7.9% | -3.8% | -28.4% | -5.4% | i | -39.6%
CN=C1c2cc3cc(OC)ccc3n2CCN1Cc1ccccc1 | ? | 3.26µM* | 2.91µM* | ? | i | -22.3%
CSC[C@H]1CN(c2ccc(Br)cc2)C(=O)[C@@H]1CC(=O)Nc1ccccc1 | -2.9% | -15.5% | ? | 4.3% | i | -4.9%
Cc1nn(-c2ccccc2)c2sc(C(=O)Nc3cccc(Br)c3)cc12 | -13.2% | ? | ? | -16.8% | i | 5.9%
CCC(CC)NC(=O)c1cc2c(C)nn(Cc3ccccc3Cl)c2s1 | -9.6% | 23.1µM* | ? | 1.0% | i | -7.4%
